PubChem BioAssay AID1159580 (chemical genetic matrix, 2015)
Out of some 5,500 compounds screened, about 2,000 (36%) were called active. About 18% were inconclusive and are not listed. Rule as the data show it: active = normalized growth mostly below about 0.91 (no sharp cut-off); inconclusive = no clear call, values can overlap the other calls; inactive = mostly above about 0.92. The list shows a part of the results.

Assay: chemical genetic growth profiling, strain panel (AID 1159580);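 also: tested at 20 µM; growth read once vehicle control cultures reached saturation at 30 °C; 1 = growth at the plate median or of vehicle wells; lower values mean less growth of the strain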
Settings: S. cerevisiae deletion strains, growth OD

Measured: normalized growth

CC(C)=CCC/C(C)=C/CC/C(C)=C/CC/C(C)=C/CC/C(C)=C/CC/C(C)=C/CC/C(C)=C/CC/C(C)=C/CC/C(C)=C/CO
active: locus YNL248C, strain rpa49, stronger effect = lower value 1.16 [resistant]
inactive: locus YAL021C, strain ccr4, stronger effect = lower value 0.988 | locus YAL026C, strain drs2, stronger effect = lower value 1 | locus YAL030W, strain snc1, stronger effect = lower value 0.993 | locus YBL061C, strain skt5, stronger effect = lower value 0.988 | locus YBR009C, strain hhf1, stronger effect = lower value 0.995 | locus YBR023C, strain chs3, stronger effect = lower value 1 | locus YBR171W, strain sec66, stronger effect = lower value 1 | locus YBR231C, strain swc5, stronger effect = lower value 0.986 | locus YBR279W, strain paf1, stronger effect = lower value 0.966 | locus YCL011C, strain gbp2, stronger effect = lower value 0.985 | locus YCL016C, strain dcc1, stronger effect = lower value 0.99 | locus YCL061C, strain MRC1, stronger effect = lower value 0.994 | locus YCL069W, strain vba3, stronger effect = lower value 0.99 | locus YCR088W, strain abp1, stronger effect = lower value 0.988 | locus YDL005C, strain med2, stronger effect = lower value 0.992 | locus YDL040C, strain nat1, stronger effect = lower value 0.992 | locus YDR001C, strain nth1, stronger effect = lower value 0.99 | locus YDR069C, strain doa4, stronger effect = lower value 1.01 | locus YDR137W, strain rgp1, stronger effect = lower value 1.01 | locus YDR159W, strain sac3, stronger effect = lower value 1.1 | locus YDR195W, strain ref2 0.997 | locus YDR297W, strain sur2, stronger effect = lower value 0.99 | locus YDR334W, strain swr1, stronger effect = lower value 1.01 | locus YDR335W, strain msn5, stronger effect = lower value 1 | locus YDR392W, strain spt3, stronger effect = lower value 1.11 | locus YEL003W, strain gim4, stronger effect = lower value 1 | locus YEL037C, strain rad23, stronger effect = lower value 1.02 | locus YEL061C, strain CIN8 (second series), stronger effect = lower value 0.998 | locus YER015W, strain faa2, stronger effect = lower value 0.995 | locus YER016W, strain bim1, stronger effect = lower value 0.991 | locus YER111C, strain swi4, stronger effect = lower value 0.996 | locus YER155C, strain BEM2 (second series), stronger effect = lower value 1.01 | locus YFR010W, strain ubp6, stronger effect = lower value 1.01 | locus YGL167C, strain pmr1, stronger effect = lower value 1 | locus YGL173C, strain kem1, stronger effect = lower value 0.998 | locus YGL227W, strain vid30, stronger effect = lower value 0.983 | locus YGL240W, strain doc1, stronger effect = lower value 1.03 | locus YGL253W, strain hxk2, stronger effect = lower value 0.983 | locus YHR013C, strain ard1, stronger effect = lower value 0.987 | locus YHR027C, strain rpn1, stronger effect = lower value 0.986 | locus YHR030C, strain SLT2, stronger effect = lower value 1.02 | locus YHR079C, strain IRE1, stronger effect = lower value 1.01 | locus YHR142W, strain chs7, stronger effect = lower value 0.983 | locus YJL092W, strain hpr5, stronger effect = lower value 1 | locus YJL095W, strain BCK1 (second series), stronger effect = lower value 0.992 | locus YJL095W, strain BCK1, stronger effect = lower value 1.01 | locus YJL115W, strain asf1, stronger effect = lower value 0.989 | locus YJL129C, strain trk1, stronger effect = lower value 0.961 | locus YJL154C, strain vps35, stronger effect = lower value 0.995 | locus YJL164C, strain tpk1, stronger effect = lower value 0.989 | locus YJL166W, strain qcr8, stronger effect = lower value 0.991 | locus YJL187C, strain SWE1, stronger effect = lower value 1 | locus YJR066W, strain TOR1, stronger effect = lower value 0.975 | locus YKL160W, strain elf1, stronger effect = lower value 0.996 | locus YKR026C, strain gcn3, stronger effect = lower value 1 | locus YKR091W, strain srl3, stronger effect = lower value 0.989 | locus YLL001W, strain dnm1, stronger effect = lower value 0.976 | locus YLL026W, stronger effect = lower value 0.995 | locus YLL041C, strain sdh2, stronger effect = lower value 0.996 | locus YLR027C, strain aat2, stronger effect = lower value 1.03 | locus YLR113W, strain HOG1, stronger effect = lower value 0.971 | locus YLR221C, strain rsa3, stronger effect = lower value 0.965 | locus YLR258W, strain gsy2, stronger effect = lower value 0.992 | locus YLR262C, strain YPT6 (second series), stronger effect = lower value 1.01 | locus YLR320W, strain mms22, stronger effect = lower value 0.992 | locus YLR342W, strain FKS1, stronger effect = lower value 0.993 | locus YLR357W, strain rsc2, stronger effect = lower value 1.12 | locus YLR370C, strain arc18, stronger effect = lower value 0.995 | locus YLR384C, strain iki3, stronger effect = lower value 0.994 | locus YML120C, strain ndi1, stronger effect = lower value 0.99 | locus YMR058W, strain fet3, stronger effect = lower value 1.05 | locus YMR125W, strain sto1, stronger effect = lower value 0.984 | locus YMR129W, stronger effect = lower value 0.99 | locus YMR205C, strain PFK2, stronger effect = lower value 0.982 | locus YMR231W, strain pep5, stronger effect = lower value 1 | locus YNL071W, strain lat1, stronger effect = lower value 0.992 | locus YNL183C, strain NPR1, stronger effect = lower value 0.943 | locus YNL209W, strain ssb2, stronger effect = lower value 0.991 | locus YNL322C, strain KRE1 (second series), stronger effect = lower value 0.982 | locus YNR049C, strain mso1, stronger effect = lower value 1.02 | locus YOR001W, strain rrp6, stronger effect = lower value 1.03 | locus YOR070C, strain gyp1, stronger effect = lower value 0.986 | locus YOR080W, strain dia2, stronger effect = lower value 1 | locus YOR083W, strain WHI5, stronger effect = lower value 0.977 | locus YOR106W, strain vam3, stronger effect = lower value 0.969 | locus YOR231W, strain MKK1, stronger effect = lower value 1 | locus YOR265W, strain rbl2, stronger effect = lower value 1.01 | locus YOR270C, strain vph1, stronger effect = lower value 1.12 | locus YOR290C, strain snf2, stronger effect = lower value 1.08 | locus YPL051W, strain arl3, stronger effect = lower value 1.02 | locus YPL078C, strain atp4, stronger effect = lower value 0.996 | locus YPL106C, strain sse1, stronger effect = lower value 1 | locus YPL240C, strain hsp82, stronger effect = lower value 1 | locus YPL256C, strain CLN2, stronger effect = lower value 1.01
